SMILES strings stand for the structures.
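Note: KINOMEscan kinase panel screen.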

For the assay, the system named is T1, LKB1.
T1 construct: gene STK11
The conditions noted are these: concentration: 1 μM, replicates: in singlicate; n = 1.
`COC(=O)C(Cc1ccccc1)NC(=O)NC1CCN(c2ccnc(Nc3ccc(F)cc3)n2)C1` (stereo not drawn) [GSK1379714]: the “%Inh” value is 21%.

On to `CSc1ccc(-c2nc3n(c2-c2ccncc2)CCC3)cc1` [SKF-105561], for which the “%Inh” value was 0%.

Consider `COc1ccc(Nc2nccc(N3CCC(NC(=O)c4cc5ccccc5s4)C3)n2)cc1` (stereo not drawn) [GSK1379738], for which the “%Inh” value was 0%. The result for `Cc1ccc(NC(=O)Nc2ccc(Cl)cc2)cc1-c1ccc(C(=O)Nc2ccncc2)cc1` [GSK1398472] reads 0%. The result for `CC(C)c1ccc(O)cc1Nc1ccnc2ccc(C(F)(F)F)cc12` [GW482059] reads 0%; that for `COC(=O)c1cccc(NC(=O)NC2CCN(c3ccnc(Nc4ccc(F)cc4)n3)C2)c1` (stereo not drawn) [GSK1379725], 0%; that for `O=c1cc(N2CCOCC2)nc2n(Cc3ccccc3F)ccn12` [GSK2297428], 5%. The result for `Cc1ccccc1-c1cc(-c2c[nH]nc2-c2ccccn2)ccn1` [GW680061] reads 0%. `COc1ccc(Nc2nccc(NCCNC(=O)Nc3cc(C)ccc3C)n2)cc1` [GSK1379899]: the “%Inh” value amounted to 0%. The result for `FC(F)(F)c1ccccc1-c1cc(-c2c[nH]nc2-c2ccccn2)ccn1` [GW679396] reads 11%. The result for `Cc1ccccc1Cn1ccn2c(=O)cc(N3CCOCC3)nc12` [GSK2269905] reads 0%.

On to `Cc1ccc(NC(=O)Nc2ccc(Cl)c(C(F)(F)F)c2)cc1-c1ccc(C(=O)Nc2ccncc2)cc1` [GSK1398470], for which the “%Inh” value came to 6%. The result for `CCc1ccc(-c2ccc3c(c2)-c2n[nH]cc2S(=O)(=O)N3C)cc1` reads 17%; that for `CNCc1ccc2nc(NC(=O)c3ccc(C(C)(C)C)cc3)cn2c1`, 31%.

Consider `Fc1ccc(-c2nn3cccc(F)c3c2-c2ccncc2)cc1` [GW475620], for which the “%Inh” value stood at 0%. On to `CNc1nc(-c2ccc3c(N)n[nH]c3c2)cc(N2C[C@@H](C(=O)Nc3ccccc3)CC[C@H]2C)n1` [GSK2298859], for which the “%Inh” value is reported as 7%. With `Cc1ccc(NC(=O)Nc2ccccc2F)cc1-c1ccc(C(=O)Nc2ccncc2)cc1` [GSK1398477], the “%Inh” value came out at 0%.

As for `Cc1ccc(NC(=O)c2ccc(Cl)cc2)cc1-c1ccc(C(=O)Nc2ccncc2)cc1` [GSK1398467], the “%Inh” value is reported as 0%.

In the case of `COC(=O)C(NC(=O)NC1CCN(c2ccnc(Nc3ccc(F)cc3)n2)C1)c1ccccc1` (stereo not drawn) [GSK1379712], the “%Inh” value came to 15%. The result for `Nc1nccc(-c2c(-c3ccc(F)cc3)ncn2C2CCN(Cc3ccccc3)CC2)n1` [SB-219980] reads 36%; that for `NS(=O)(=O)c1cccc(N/C=C2\C(=O)Nc3ccc(S(=O)(=O)Cc4c(Cl)cccc4Cl)cc32)c1` [GSK398099], 0%.

For the compound `CN1c2ccc(-c3ccc(C(N)=O)cc3)cc2-c2[nH]ncc2S1(=O)=O`, the “%Inh” value worked out at 10%. The result for `CNC(=O)c1ccc(C)c(-n2c(C)cc(OCc3ccc(F)cc3F)c(Br)c2=O)c1` reads 0%; that for `Nc1ncnc2occ(-c3ccc4c(c3)CCN4C(=O)Cc3cc(F)ccc3F)c12` [GSK2645446], 0%. The result for `Cc1c(Cn2c(C)c(C)n3c(=O)cc(N4CCOCC4)nc23)cccc1C(F)(F)F` [GSK2328680] reads 18%. The result for `Cc1ccc(-c2nc(Nc3ccncc3)c3ccccc3n2)s1` [GSK189015] reads 0%; that for `O=C1NC(=O)C(c2ccc(Cl)cc2)=C1Nc1cccc(Cl)c1` [SB-317651], 23%; that for `Cn1cnc2c(N)ncnc21` [SKF-97623], 36%. Regarding `Cc1ccc(NC(=O)Nc2ccccc2)cc1-c1ccc(C(=O)Nc2ccncc2)cc1` [GSK1398471], the “%Inh” value worked out at 0%.

On to `CCn1c(-c2c(N)noc2C)nc2cnccc21` [SB-737856], for which the “%Inh” value worked out at 0%. On to `COc1ccc(Nc2nccc(-c3ccc(NC(=O)c4cc5cc(F)ccc5[nH]4)cc3)n2)cc1` [GSK1229496], for which the “%Inh” value is reported as 15%. Regarding `Nc1cccc(-c2ccc3c(N)n[nH]c3c2)n1` [GSK2192730], the “%Inh” value is given as 7%. The result for `CS(=O)(=O)CCNCc1nc(-c2ccc3ncnc(Nc4ccc(OCc5ccccc5)c(Cl)c4)c3c2)cs1.Cl` [GW582764] reads 0%; that for `COc1ccc(Nc2nccc(N3CCC(NC(=O)C(C)c4ccc(Cl)cc4)C3)n2)cc1` (stereo not drawn) [GSK1379735], 0%. The result for `Cc1cnc(N)c(/C=C/c2cncc(C(=O)NCCc3ccc(Cl)cc3Cl)c2)c1.Cl` [GSK190937] reads 28%; that for `O=C(Nc1n[nH]c2nc(-c3cccs3)c(Br)cc12)C1CC1` [SB-735297], 0%.

For the origin of these results see publication PMC5540273 (PLoS ONE, 2017).
